# Experimental data taken from PubChem BioAssay AID651820 (National Center for Advancing Translational Sciences (NCATS), 2012).
# About 12,000 (3.5%) of roughly 340,000 compounds were called active. Inconclusive results (about 18%) are left out. Shown is part of a subset that was picked to be rich in actives. Unmarked numbers belong to inactive results. Calls come from the whole dose curve; as a rule, active = well fitted inhibition curve with a large enough effect; inconclusive = small, poorly fitted or top-dose-only effect, or another doubt; inactive = no such curve, though single readings can be large or run the other way.
# Test: qHTS Assay for Inhibitors of Hepatitis C Virus (HCV)
# Conditions: Huh7.5.1 HCVcc-Cre infection, luciferase reporter, 44 h; series mostly up to 41.8 µM; activity change, negative = inhibition: at the top concentration
# In short: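 Reporter virus HCVcc-Cre (~0.5 moi) infects cells exposed to compound; seeding density 1,000 cells/well with 4 h settling beforehand. Luminescence, 15 sec read, taken 44 h post-infection following a 15 min RT substrate incubation.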
# % is set by controls: 0 for no effect and ±100 for the full control effect; potency is the fitted concentration of half-maximal effect.
SMILES,"activity change, negative = inhibition",Potency
O=C(Nc1ccc(OC(F)(F)F)cc1)c1ccc2c(c1)no[n+]2[O-],–,31.6 µM (active)
S=c1[nH]c2ccccc2c2ccccc12,–,11.2 µM (active)
CC(C)(C)C(=O)CSc1ccc(S(=O)(=O)N2CCCC2)cn1,5.1%,–
Cc1ccc(NC(=O)c2cc3ccccc3o2)cc1,-10.5%,–
COc1ccc(OC)c(S(=O)(=O)Nc2c(C)nn(C)c2C)c1,1.56%,–
CCN1C(=O)[C@@H]2[C@@H](c3ccc(-c4cccc(Cl)c4)cc3)N3CCC[C@@]3(C(=O)OC)[C@@H]2C1=O,-20.2%,–
CC[n+]1cc(C)ccc1/C=C/c1ccc(N(C)C)cc1,–,5.62 µM (active)
CCCOc1ccc(C(=O)CCC(=O)OC(C)C(=O)Nc2ccc(NC(C)=O)cc2)cc1 (stereo not given),26.7%,–
c1ccc2cc(CCCc3cc4ccccc4cn3)ncc2c1,-5.19%,–
Cc1nc(C)c(-c2csc(NCCc3ccccc3)n2)s1,–,2.82 µM (active)
COc1ccc(CCNC2=C(Cl)C(=O)N(Cc3ccccc3)C2=O)cc1OC,–,12.6 µM (active)
Cc1ccc2nc(-c3ccncc3)cc(C(=O)Nc3ccc(OC(F)F)cc3)c2c1,–,8.91 µM (active)
Cc1occc1-c1nnc(SCC(=O)NC2CCCCC2)o1,-19.8%,–
O=C(CCNS(=O)(=O)c1ccccc1C(F)(F)F)Nc1ccncc1,8.22%,–
Cc1ccc(C(=O)NCC(=O)NC2CC2)cc1,15.4%,–
O=C(Nc1nc(-c2ccc3c(c2)OCO3)cs1)c1ccncc1,–,12.6 µM (active)
CC(=O)Nc1ccc(S(=O)(=O)N2CCN(S(=O)(=O)c3cccs3)CC2)cc1,8%,–
O=C1CN(C(=O)COC(=O)/C=C/c2ccc(F)cc2)c2ccccc2N1,3.6%,–
Cc1ccc(C(=O)OCC(=O)N2CC(C)CC(C)C2)cc1S(=O)(=O)N1CCCCC1 (stereo not given),-4.66%,–
CC[C@]12c3[nH]c4ccc(Cl)cc4c3CCN1C(=O)[C@@H](CC(=O)NCCCOC)C[C@@H]2C(=O)N1CCN(C(=O)C2CC2)CC1,-19.7%,–
COc1ccc(C(=O)NCC(=O)N/N=C/c2cccnc2)cc1,–,inactive
CC(NC(=O)c1ccccc1)C(=O)Nc1ccccc1 (stereo not given),22.1%,–
O=C(OCC(=O)N1CCc2ccccc21)C1CCCN1S(=O)(=O)c1ccc(Cl)cc1 (stereo not given),6.57%,–
Cc1cc(=O)n2nc(N3CCC(C(=O)Nc4c(F)c(F)c(F)c(F)c4F)CC3)sc2n1,-8.41%,–
CC(C)CN(C(=O)CSc1ncnc2sccc12)C1CCS(=O)(=O)C1 (stereo not given),8.24%,–

SMILES,"activity change, negative = inhibition",Potency
Cc1cccc(NC(=S)N2CCC(C(=O)c3ccc(F)cc3)CC2)c1,1.19%,–
O=C(Nc1ccccc1)Nc1ccc(C(F)(F)F)cn1,-9.65%,–
O=C(NCc1cccs1)C1CCN(S(=O)(=O)c2ccc(Cl)cc2)CC1,-19.5%,–
O=C(Nc1ccc(F)c([N+](=O)[O-])c1)C1CCCO1 (stereo not given),0.692%,–
O=C(COc1ccc(Cl)cc1)N1CCN(S(=O)(=O)c2ccc(Cl)cc2)CC1,7.75%,–
Cc1ccc(-n2ncc3c2ncn2nc(-c4ccco4)nc32)c(C)c1,-1.19%,–
CCC(=O)c1ccc(OCC(=O)N(CC)CC2COc3ccccc3O2)cc1 (stereo not given),-3.1%,–
CN(Cc1cnccn1)C(=O)c1cc(COc2cccc(C(F)(F)F)c2)on1,-13.9%,–
COc1cccc(N(CC(=O)Nc2cccc(N(C)S(C)(=O)=O)c2)S(C)(=O)=O)c1,-10.5%,–
COc1ccc(OCC(O)CNCCNc2nccc(C(F)(F)F)n2)cc1 (stereo not given),28.7%,–
CC(=O)c1ccc(NC(=O)CSc2nc3ccccc3c(=O)n2CCCN2CCOCC2)cc1,-0.979%,–
CCOC(=O)CNC(=O)CSc1nnc(COc2ccc(Cl)cc2)n1CC,15.3%,–
COc1ccc(CCC(=O)Nc2ccc(Cl)c(S(=O)(=O)N3CCOCC3)c2)cc1OC,–,11.2 µM (active)
O=C(N/N=C/c1sc(N2CCCCC2)nc1-c1cccs1)c1cccnc1,–,11.2 µM (active)
CCC(C)c1ccc(NC(=O)COC(=O)C2CCCC2)cc1 (stereo not given),24.4%,–
O=C(Nc1cc(S(=O)(=O)N2CCCCC2)ccc1Cl)C1COc2ccccc2O1 (stereo not given),–,11.2 µM (active)
Cc1ccc(C(=O)CN2C(=O)NC3(CCOc4ccccc43)C2=O)s1 (stereo not given),7.99%,–
Cc1ccc(Cn2c(C)c3cnn(CC(=O)NCCN4CCOCC4)c(=O)c3c2C)cc1,3.09%,–
CCOc1ccc(C(=O)Nc2cc(OC)ccc2OC)cc1,–,8.91 µM (active)
CCOc1ccc(NC(=O)COC(=O)C2CCC(=O)N2)c([N+](=O)[O-])c1 (stereo not given),21.4%,–
Cn1nc(C(=O)OCC(=O)N(Cc2ccccc2)C(C)(C)C)c2ccccc2c1=O,-24.2%,–
Cn1c(SCC(=O)N2CCCc3ccccc32)nc2ccccc2c1=O,–,12.6 µM (active)
CSc1ncccc1C(=O)Nc1ccc2c(c1)OCO2,3.31%,–
O=C(c1ccncc1)N1CCN(S(=O)(=O)c2cc(C(F)(F)F)cc(C(F)(F)F)c2)CC1,-2.48%,–
C#CCOCCOCCOCCNc1nc(N2CCN(C(=O)Cn3cc(CCO)nn3)CC2)nc(N2CCN(C(=O)[C@H](CCCCN)n3cc(CCCC)nn3)CC2)n1,-0.907% [at 8.37 µM],–
